Assay results as given in PubChem BioAssay (NCI).
The panel holds about 79,000 compounds, 15% with a hit somewhere; the sample as a whole holds those more often. Unmarked numbers belong to inactive results. The source made the active and inactive calls. Rule as the data show it: active = growth inhibition above about 70%; inactive = the rest. Where a SMILES comes first, the peptide text is derived from it. Bridges are numbered along the chain shown (N, C = ends).

How the values were obtained:
[1] = NCI Yeast Anticancer Drug Screen. Data for the rad50 strain (AID 155);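 also: 0% = growth of vehicle-only cultures of the same strain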; conditions: S. cerevisiae rad50 strain growth inhibition; at 50.0 µM; stronger effect = higher value
How it was run: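 Inhibition values express reduced yeast growth in compound-treated cultures relative to vehicle-treated controls.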

[2] = NCI Yeast Anticancer Drug Screen. Data for the mec2-1 strain (AID 157); conditions: S. cerevisiae mec2-1 strain, at 50.0 µM, stronger effect = higher value
How it was run: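 Vehicle-treated cultures served as reference for growth inhibition of compound-exposed mec2-1 yeast.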

[3] = NCI Yeast Anticancer Drug Screen. Data for the sgs1 mgt1 strain (AID 161);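 also: 0% = growth of cultures given vehicle only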; conditions: S. cerevisiae sgs1 mgt1 strain, at 50.0 µM, stronger effect = higher value
How it was run: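 Read-out: growth inhibition vs vehicle controls. Cells: mutant yeast strain deficient in DNA damage repair.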

[4] = NCI Yeast Anticancer Drug Screen. Data for the cln2 rad14 strain (AID 165);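 also: 0% = growth equal to vehicle treated cultures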; conditions: S. cerevisiae cln2 rad14 strain, at 50.0 µM, stronger effect = higher value
How it was run: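 Each compound was tested on cln2 rad14 yeast. Inhibition of growth was calculated against vehicle-exposed controls.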

[5] = NCI Yeast Anticancer Drug Screen. Data for the bub3 strain (AID 167); conditions: S. cerevisiae bub3 mutant strain, at 50.0 µM, stronger effect = higher value
How it was run: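 Steps: expose the mutant yeast strain to compound; grow alongside vehicle-treated cultures; measure growth; express inhibition against the vehicle cultures.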

[6] = NCI Yeast Anticancer Drug Screen. Data for the mlh1 rad18 strain (AID 175); conditions: S. cerevisiae mlh1 rad18 strain growth inhibition; at 50.0 µM; stronger effect = higher value
How it was run: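 Vehicle-treated cultures served as the reference for growth inhibition in a yeast strain carrying DNA damage repair alterations exposed to each compound.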

SMILES | growth inhibition [1] | growth inhibition [2] | growth inhibition [3] | growth inhibition [4] | growth inhibition [5] | growth inhibition [6]
O=C1CN(C(=O)Nc2ccccc2)c2ccccc2N1 | 26.6% | -25.5% | -8.3% | 4.55% | 7% | -5.5%
CCSc1nc2ccc(CN3C(=O)c4ccccc4C3=O)cc2s1 | 1.3% | -3.5% | -4.6% | 1.5% | 15.8% | -2.3%
O=C(O)[C@H](CSSC[C@@H](C(=O)O)N1C(=O)c2ccccc2C1=O)N1C(=O)c2ccccc2C1=O | 20.3% | -6.4% | -4.85% | 31.4% | 2.8% | -4.4%
COC(=O)c1nc(N)nc(C(=O)OC)c1C(=O)C(C)C | 5.4% | -10.7% | -24.9% | -13.4% | -29% | -1%
O=C1C2C(C(=O)N1c1cccc3ccccc13)C1(Cl)C(Cl)=C(Cl)C2(Cl)C1(Cl)Cl (stereo unspecified) | 91% (active) | 93.7% (active) | 94.6% (active) | 91.5% (active) | 89.3% (active) | 94.5% (active)
COc1cc2c(cc1OC)[C@H]1C(COC(=O)c3ccccc3)CSC(=Nc3ccccc3)N1CC2 (stereo partly specified) | 21.9% | 17.6% | 36% | 49.8% | 36.9% | 22.3%
Cn1cc(S(=O)(=O)NC(=O)Nc2ccc(Cl)cc2)c(=O)c2ccc(Cl)cc21 | 21.6% | 20.8% | 23.1% | -17.5% | 33.2% | 8.75%
C[n+]1c(/C=C\c2ccc(O)cc2)cc(C(N)=O)c2ccccc21 | 19.2% | 11.8% | 17.1% | 2.6% | 3.65% | 7.7%
Cc1ccc(NC(=O)Nc2cccc(Cl)c2C)cc1C | 3.75% | 11.5% | 12.8% | -1.85% | 8.45% | -15.9%
CCC(CC)OC(=O)Nc1cccc2ccccc12 | -16.4% | -9.65% | -5.75% | -55% | 4.9% | -14.6%
CCOC(=O)c1sc(C(=O)OCC)c2c1-c1cccc3cccc-2c13 | -35.6% | 13.1% | 4.35% | -48% | 15.1% | -9.95%
CCCCCCCC/C=C\CCCCCCCCOC(=O)CC(O)C(=O)OCCCCCCCC/C=C\CCCCCCCC (stereo unspecified) | -22.6% | -4.05% | -7.5% | -22.9% | -9.8% | -17.2%
Clc1ccc(/C=C2\c3ccccc3-c3nc4ccccc4nc32)cc1 | -6.7% | -8.05% | -8.65% | -13.4% | -8.25% | -21.9%
COCCc1ccncc1 | -0.85% | -35.3% | -31.3% | -6.45% | -15.8% | -7.9%
CC(=O)Nc1ccc(N=Nc2c(C)nn(C(=N)N)c2C)cc1 | -5.45% | -8.55% | 0.45% | 0.6% | -4.2% | 9%
COc1cc([N+](=O)[O-])c(S(=O)(=O)O)cc1-n1nc(-c2ccccc2)n[n+]1-c1cc(S(=O)(=O)[O-])c([N+](=O)[O-])cc1OC | -5.65% | 4.15% | -13.3% | -22.7% | -20.4% | 16.2%
CC1(C)C(N)C(C)(C)C1N (stereo unspecified) | -0.05% | -14.5% | -0.3% | 11.8% | 17.1% | 2.3%
CC(C)(CCCOc1ccccc1)/C(=N/O)c1ccccc1 | 14.1% | 5.6% | -14.9% | 21.6% | 11.6% | -14.5%
COc1ccccc1NC(=S)N1CCC(CCCC2CCN(C(=S)Nc3ccccc3OC)CC2)CC1 | -30.3% | -22.9% | -9.75% | -11.8% | -20.9% | -13.2%
Cc1ccc(S(=O)(=O)N2CCSCCSCCSCCN(S(=O)(=O)c3ccc(C)cc3)CC2)cc1 | 7.05% | -0.8% | 4.25% | 15.6% | -4.1% | 23.1%
Cc1cc(N(CCC#N)CCC#N)ccc1/C=C1/N=C(c2ccccc2)N(N)C1=O | -2.55% | 13.2% | 9.9% | 2.7% | 5.15% | -3.3%

SMILES | growth inhibition [1] | growth inhibition [2] | growth inhibition [3] | growth inhibition [4] | growth inhibition [5] | growth inhibition [6]
Fc1nc2nc(C(F)(F)F)[nH]c2nc1F | 15.8% | -0.85% | -23.9% | -59.5% | 0.85% | 7.6%
CCOC(=O)c1ncn(C2OC(CO)C(O)C2O)c1N (stereo unspecified) | 19.5% | 1.6% | 31.4% | 12.3% | 14.2% | 25.2%
CC(=O)OC1CC2CC1C1C=CCC21 (stereo unspecified) | 10.3% | 3.75% | 19.8% | 11.3% | 6.5% | 0.65%
O=C(O)c1ccccc1CC(Cc1ccccc1)C(=O)O (stereo unspecified) | -14.7% | -3.4% | -10.9% | -8.5% | -12.4% | 14%
CCOP(=O)(OCC)/C(C#N)=C/c1cc(OC)ccc1OC | 28.4% | -4.75% | -2.65% | -8.9% | -13.4% | 11.8%
O=C(CC(=O)c1ccccc1)CC(Nc1ccccc1)c1ccccc1 (stereo unspecified) | 58% | 10% | 46.1% | -8.5% | 7.55% | 45.9%
CC1(C)OC2C(CO)OC(n3ccc(N)nc3=O)C2O1 (stereo unspecified) | -33% | -12% | 2.15% | -29.9% | 10.6% | -1.75%
O=C(O)COc1ccccc1/C=C1/SC(=S)N(c2ccccc2)C1=O | -1.4% | -10.8% | -7.25% | -41.5% | 0.55% | 1.1%
CCCCCSCCC(=O)O | 12.4% | 11.7% | 11.2% | 4.25% | -1.2% | -6.35%
COc1ccc(NC(=O)C2C(=O)N(c3ccc(OC)cc3)C(=O)/C2=N\N)cc1 (stereo unspecified) | 11.6% | -19.4% | -2.9% | -57.6% | 19.4% | 3.35%
COC(=O)C(=O)C1(c2ccccc2)CCCC(CN(C)C)=C1O (stereo unspecified) | 3.35% | -0.15% | 2.65% | -4.95% | -2.65% | -12.7%
COCN1COCN(C)C1=O | 8.5% | 7.3% | -1.55% | 11.6% | 23.9% | 9.1%
NC1(C(=O)O)CCCCC1 | -11.3% | -7.5% | -30.7% | -34.7% | -12.9% | -18.4%
O=C1Sc2ccccc2C(=O)N2CCCC12 (stereo unspecified) | -20.8% | -8.25% | -11.5% | 3.2% | 8.2% | -10.2%
CCN(CC)c1ccc(C)cc1Cl | -5.7% | 7.5% | -12.2% | -16.8% | 7.05% | 5.55%
C(=C(Sc1ccccc1)Sc1ccccc1)C(Sc1ccccc1)c1ccccc1 (stereo unspecified) | 12.5% | 21.9% | -5.35% | 10.8% | 20.7% | -13.6%
CC1OC(CO)C2OC(C)OCC2O1 (stereo unspecified) | -14.2% | -13.9% | -12.8% | -18.1% | 5.75% | 3.95%
Cc1cc(=O)[nH]c(/N=C(/N)N(C)C)n1 | 4.15% | -10.8% | 3% | 11.4% | 8.2% | 5.05%
NCCCCCS(=O)(=O)O | 17.4% | -1.15% | -0.85% | 4.05% | -0.65% | 8.65%
CCOC(=O)C1CSSCC(N)C(=O)N1 (stereo not drawn) (H-Cys-Cys-OEt; disulfide 1-2; configuration not given here) | 5.65% | -1.25% | -11.6% | -48.8% | -11.6% | 4.7%
